# Experimental data published in the supplement of paper PMC9023506.
# Where a name gives a salt, the structure may show the parent alone.
# Tests used:
# Settings in all cases: 10 µM; exposure time: 3 h pre-incubation + 3 h imaging
# [1] = test system: Danio rerio larvae (5 dpf); assay: activity during first hour (no stimuli), difference vs DMSO (percentage points (treated minus DMSO)); higher = more of the behaviour than the DMSO vehicle control
# Procedure, shortened: (§1)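 Library drugs were diluted 1000× from DMSO stocks into egg water to reach 10 µM and applied to 5-dpf wild-type zebrafish larvae in 96-well ProxiPlates, 48 larvae per drug. The larvae stayed exposed for 3 h before imaging and for the 3 h of imaging at 28.5 °C. Behaviour scores, given in percentage points, are the treated mean minus the vehicle mean for movement and upper-half location.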
# [2] = test system: Danio rerio larvae (5 dpf); assay: optomotor response to green moving lines, difference vs DMSO (percentage points (treated minus DMSO)); higher = more of the behaviour than the DMSO vehicle control
# Procedure, shortened: as §1
# [3] = test system: Danio rerio larvae (5 dpf); assay: startle response to 20-s acoustic pulses, difference vs DMSO (percentage points (treated minus DMSO)); higher = more of the behaviour than the DMSO vehicle control
# Procedure, shortened: as §1
# [4] = test system: Danio rerio larvae (5 dpf); assay: optomotor response to fast red moving lines, difference vs DMSO (percentage points (treated minus DMSO)); higher = more of the behaviour than the DMSO vehicle control
# Procedure, shortened: as §1
# [5] = test system: Danio rerio larvae (5 dpf); assay: activity during period 15 (no stimuli), difference vs DMSO (percentage points (treated minus DMSO)); higher = more of the behaviour than the DMSO vehicle control
# Procedure, shortened: as §1
# [6] = test system: Danio rerio larvae (5 dpf); assay: habituation to 1-s acoustic pulses, difference vs DMSO (percentage points (treated minus DMSO)); higher = more of the behaviour than the DMSO vehicle control
# Procedure, shortened: as §1
# [7] = test system: Danio rerio larvae (5 dpf); assay: excitability to 1-s acoustic pulses, difference vs DMSO (percentage points (treated minus DMSO)); higher = more of the behaviour than the DMSO vehicle control
# Procedure, shortened: as §1
# [8] = test system: Danio rerio larvae (5 dpf); assay: optomotor response to red moving lines, difference vs DMSO (percentage points (treated minus DMSO)); higher = more of the behaviour than the DMSO vehicle control
# Procedure, shortened: as §1
# [9] = test system: Danio rerio larvae (5 dpf); assay: optomotor response to blue moving lines, difference vs DMSO (percentage points (treated minus DMSO)); higher = more of the behaviour than the DMSO vehicle control
# Procedure, shortened: as §1
structure (smiles),measurement,setting,value
Nc1nc(F)nc2c1ncn2[C@@H]1O[C@H](CO)[C@@H](O)[C@@H]1O [Fludarabine],activity during first hour,[1],3.66
same,optomotor response to green moving lines,[2],1.3
same,startle response to 20-s acoustic pulses,[3],3.23
NS(=O)(=O)c1cc(C(=O)O)c(NCc2ccco2)cc1Cl [Furosemide],activity during first hour,[1],5.98
same,optomotor response,[4],0.619
Cc1cccc(CN2CCN(C(c3ccccc3)c3ccc(Cl)cc3)CC2)c1 (configuration not stated) [Meclizine dihydrochloride],activity during period 15,[5],8.13
same,activity during first hour,[1],29.1
same,optomotor response,[4],-10.8
C#C[C@]1(O)CC[C@H]2[C@@H]3CCC4=CC(=O)CC[C@@H]4[C@H]3CC[C@@]21CC [Levonorgestrel],habituation to 1-s acoustic pulses,[6],-7.34
same,activity during first hour,[1],-8.15
same,startle response to 20-s acoustic pulses,[3],-4.51
Cc1ccc(NC(=O)c2ccc(CN3CCN(C)CC3)cc2)cc1Nc1nccc(-c2cccnc2)n1 [Imatinib mesylate],excitability to 1-s acoustic pulses,[7],12.7
same,activity during period 15,[5],-11.6
same,activity during first hour,[1],-12.5
same,startle response to 20-s acoustic pulses,[3],5.5
C=CC(=O)N1CCC[C@@H](n2nc(-c3ccc(Oc4ccccc4)cc3)c3c(N)ncnc32)C1 [Ibrutinib],excitability to 1-s acoustic pulses,[7],-2.71
same,optomotor response to red moving lines,[8],-1.62
same,activity during period 15,[5],-4.55
same,optomotor response to blue moving lines,[9],6.42
CCOC(=O)C1=C(C)NC(C)=C(C(=O)OC)C1c1cccc(Cl)c1Cl (configuration not stated) [Felodipine],excitability to 1-s acoustic pulses,[7],-13.3
same,activity during period 15,[5],-11.6
same,optomotor response to blue moving lines,[9],-5.26
same,optomotor response to green moving lines,[2],-6.01
same,startle response to 20-s acoustic pulses,[3],9.85
CC(C)c1ccc2oc3nc(N)c(C(=O)O)cc3c(=O)c2c1 [Amlexanox],optomotor response to red moving lines,[8],-3.59
same,activity during period 15,[5],7.93
same,optomotor response to green moving lines,[2],-0.74
same,startle response to 20-s acoustic pulses,[3],0.978
CCOC(=O)[C@H](CCc1ccccc1)N[C@H]1CCc2ccccc2N(CC(=O)O)C1=O [Benazepril hydrochloride],optomotor response to blue moving lines,[9],5.7
same,optomotor response to green moving lines,[2],11.6
C=C1[C@H](CO)[C@@H](O)C[C@@H]1n1cnc2c(=O)[nH]c(N)nc21 [Entecavir],excitability to 1-s acoustic pulses,[7],-3.18
same,optomotor response to red moving lines,[8],1.68
same,activity during period 15,[5],-0.773
same,optomotor response to green moving lines,[2],0.498
CC[C@H]1OC(=O)[C@H](C)[C@@H](O[C@H]2C[C@@](C)(OC)[C@@H](O)[C@H](C)O2)[C@H](C)[C@@H](O[C@@H]2O[C@H](C)C[C@H](N(C)C)[C@H]2O)[C@](C)(O)C[C@@H](C)CN(C)[C@H](C)[C@@H](O)[C@]1(C)O [Azithromycin],optomotor response to red moving lines,[8],-11.1
same,startle response to 20-s acoustic pulses,[3],2.64
OC(c1cc(C(F)(F)F)nc2c(C(F)(F)F)cccc12)C1CCCCN1 (configuration not stated) [Mefloquine hydrochloride],habituation to 1-s acoustic pulses,[6],0.613
same,optomotor response to red moving lines,[8],8.36
CN1CCN(CCCN2c3ccccc3Sc3ccc(Cl)cc32)CC1 [Prochlorperazine dimaleate],optomotor response to red moving lines,[8],4.44
same,activity during period 15,[5],16.6
same,startle response to 20-s acoustic pulses,[3],-7.34
C/C(O)=C(\C#N)C(=O)Nc1ccc(C(F)(F)F)cc1 [Teriflunomide],habituation to 1-s acoustic pulses,[6],-1.26
same,excitability to 1-s acoustic pulses,[7],10.6
same,activity during period 15,[5],10.3
same,optomotor response to blue moving lines,[9],-8.25
same,optomotor response to green moving lines,[2],-10.8
same,optomotor response,[4],-7.56
COc1cc2nc(N3CCN(C(=O)c4ccco4)CC3)nc(N)c2cc1OC [Prazosin hydrochloride],habituation to 1-s acoustic pulses,[6],0.4
same,excitability to 1-s acoustic pulses,[7],13.5
same,optomotor response to red moving lines,[8],-6.9
CCCN(CCC)S(=O)(=O)c1ccc(C(=O)O)cc1 [Probenecid],habituation to 1-s acoustic pulses,[6],4.24
same,excitability to 1-s acoustic pulses,[7],4.8
same,optomotor response to red moving lines,[8],-2.21
C[C@H]1C[C@@H]2[C@H]([C@@H](O)C[C@@]3(C)[C@H]2CC[C@]3(O)C(=O)CO)[C@@]2(C)C=CC(=O)C=C12 [Methylprednisolone],habituation to 1-s acoustic pulses,[6],-1.22
same,optomotor response to red moving lines,[8],-1.93
same,activity during period 15,[5],-4.72
same,startle response to 20-s acoustic pulses,[3],-0.0848
Cc1ccsc1C(=CCCN1CCC[C@@H](C(=O)O)C1)c1sccc1C [Tiagabine hydrochloride],habituation to 1-s acoustic pulses,[6],6.27
same,optomotor response to red moving lines,[8],20.4
same,startle response to 20-s acoustic pulses,[3],5.98
Nc1cc(N2CCCCC2)nc(N)[n+]1[O-] [Minoxidil],optomotor response to blue moving lines,[9],-6.76
COC(c1ccccc1)(c1ccccc1)[C@H](Oc1nc(C)cc(C)n1)C(=O)O [Ambrisentan],habituation to 1-s acoustic pulses,[6],1.34
same,optomotor response to red moving lines,[8],-4.02
same,activity during period 15,[5],-4.72
same,optomotor response to green moving lines,[2],-4.71
same,startle response to 20-s acoustic pulses,[3],5.96
same,optomotor response,[4],-12.3
CC(C)(C#N)c1cc(Cn2cncn2)cc(C(C)(C)C#N)c1 [Anastrozole],optomotor response to red moving lines,[8],-3.51
same,optomotor response to green moving lines,[2],-2.71
CC(=O)Nc1ccc(O)cc1 [Acetaminophen],optomotor response to red moving lines,[8],-2.99
same,optomotor response to green moving lines,[2],8.32
same,startle response to 20-s acoustic pulses,[3],-1.63
same,optomotor response,[4],-11.2
CN1CC(=O)N2[C@H](c3ccc4c(c3)OCO4)c3[nH]c4ccccc4c3C[C@@H]2C1=O [Tadalafil],excitability to 1-s acoustic pulses,[7],4.84
same,optomotor response to red moving lines,[8],-0.75
COc1c(C)c2c(c(O)c1C/C=C(\C)CCC(=O)OCCN1CCOCC1)C(=O)OC2 [Mycophenolate mofetil],optomotor response to red moving lines,[8],12.2
same,activity during period 15,[5],-0.943
same,optomotor response to green moving lines,[2],4.99
same,optomotor response,[4],2.27
COc1ccccc1OCCNCC(O)COc1cccc2[nH]c3ccccc3c12 (configuration not stated) [Carvedilol],optomotor response to red moving lines,[8],1.15
same,startle response to 20-s acoustic pulses,[3],4.96
CC(=O)Oc1cc2c(s1)CCN(C(C(=O)C1CC1)c1ccccc1F)C2 (configuration not stated) [Prasugrel],optomotor response to blue moving lines,[9],3.83
same,optomotor response to green moving lines,[2],-2.39
COc1ccc([C@@H]2Sc3ccccc3N(CCN(C)C)C(=O)[C@@H]2OC(C)=O)cc1 [Diltiazem hydrochloride],excitability to 1-s acoustic pulses,[7],1.38
same,optomotor response to red moving lines,[8],-1.99
same,optomotor response to green moving lines,[2],-3.02
same,startle response to 20-s acoustic pulses,[3],0.061
COc1cc2ncnc(Nc3ccc(F)c(Cl)c3)c2cc1OCCCN1CCOCC1 [Iressa],optomotor response to blue moving lines,[9],5.63
Cc1ccccc1C(=O)Nc1ccc(C(=O)N2CCCC(O)c3cc(Cl)ccc32)c(C)c1 (configuration not stated) [Tolvaptan],optomotor response to red moving lines,[8],-7.01
same,activity during period 15,[5],-8.09
same,startle response to 20-s acoustic pulses,[3],3.71
same,optomotor response,[4],2.23
